Source: PubChem BioAssay AID1159580 (chemical genetic matrix, 2015)
“And” between values parts separate entries of the source, which are not always exact repeats. Equal entries are not always repeated. Hit rate of the full screen: of about 5,500 compounds, about 2,000 (36%) were called active. Roughly 18% stayed inconclusive and do not appear here. Cut-off read from the data, not from the text of the source: active = normalized growth mostly below about 0.91 (no sharp cut-off); inconclusive = no clear call, values can overlap the other calls; inactive = mostly above about 0.92. This is one part of the list.

Test: chemical genetic growth profiling, strain panel (AID 1159580);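 note: tested at 20 µM; growth read once vehicle control cultures reached saturation at 30 °C; 1 = growth at the plate median or of vehicle wells; lower values mean less growth of the strain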
Details: S. cerevisiae deletion strains, growth OD

Measured: normalized growth

O=C(O)C1CC([C@@H]2CCCCN2)CN2CCCCC12 (some centres not stated)
inactive: locus YAL021C, strain ccr4, hits give low values 1.02 | locus YAL026C, strain drs2, hits give low values 0.967 | locus YAL030W, strain snc1, hits give low values 0.972 | locus YBL061C, strain skt5, hits give low values 0.985 | locus YBR009C, strain hhf1, hits give low values 0.924 | locus YBR021W, strain FUR4, hits give low values 1.08 | locus YBR023C, strain chs3, hits give low values 1.01 | locus YBR171W, strain sec66, hits give low values 0.974 | locus YBR229C, strain ROT2, hits give low values 1.01 | locus YBR231C, strain swc5, hits give low values 0.981 | locus YBR279W, strain paf1, hits give low values 0.995 | locus YCL011C, strain gbp2, hits give low values 0.953 | locus YCL016C, strain dcc1, hits give low values 0.989 | locus YCL029C, strain bik1, hits give low values 0.969 | locus YCL061C, strain MRC1, hits give low values 0.983 | locus YCL069W, strain vba3, hits give low values 0.969 | locus YCR088W, strain abp1, hits give low values 0.987 | locus YDL005C, strain med2, hits give low values 0.972 | locus YDL035C, strain GPR1, hits give low values 1.01 | locus YDL040C, strain nat1, hits give low values 0.981 | locus YDL074C, strain BRE1, hits give low values 1.04 | locus YDL101C, strain DUN1, hits give low values 1.03 | locus YDL134C, strain PPH21, hits give low values 1.1 | locus YDL185W, strain tfp1, hits give low values 0.968 | locus YDL192W, strain arf1, hits give low values 0.967 | locus YDR001C, strain nth1, hits give low values 0.97 | locus YDR069C, strain doa4, hits give low values 0.97 | locus YDR101C, strain arx1, hits give low values 0.984 | locus YDR137W, strain rgp1, hits give low values 0.978 | locus YDR159W, strain sac3, hits give low values 0.958 | locus YDR162C, strain NBP2, hits give low values 1.08 | locus YDR195W, strain ref2 0.924 | locus YDR297W, strain sur2, hits give low values 0.984 | locus YDR318W, strain mcm21, hits give low values 0.98 | locus YDR334W, strain swr1, hits give low values 0.963 | locus YDR335W, strain msn5, hits give low values 0.983 | locus YDR388W, hits give low values 0.986 | locus YDR392W, strain spt3, hits give low values 0.902 | locus YDR502C, strain sam2, hits give low values 0.993 | locus YEL003W, strain gim4, hits give low values 0.98 | locus YEL037C, strain rad23, hits give low values 0.987 | locus YEL061C, strain CIN8 (second series), hits give low values 0.97 | locus YEL061C, strain CIN8, hits give low values 1.01 | locus YER015W, strain faa2, hits give low values 0.997 | locus YER016W, strain bim1, hits give low values 0.993 | locus YER110C, hits give low values 0.992 | locus YER111C, strain swi4, hits give low values 0.965 | locus YER155C, strain BEM2 (second series), hits give low values 0.968 | locus YER155C, strain BEM2, hits give low values 1.01 | locus YER167W, strain BCK2, hits give low values 1.02 | locus YFR010W, strain ubp6, hits give low values 0.969 | locus YGL078C, strain dbp3, hits give low values 0.993 | locus YGL086W, strain mad1, hits give low values 1.03 | locus YGL167C, strain pmr1, hits give low values 0.957 | locus YGL173C, strain kem1, hits give low values 0.979 | locus YGL227W, strain vid30, hits give low values 0.959 | locus YGL240W, strain doc1, hits give low values 0.959 | locus YGL248W, strain PDE1, hits give low values 1.04 | locus YGL253W, strain hxk2, hits give low values 0.999 | locus YGR078C, strain PAC10, hits give low values 1.06 | locus YGR135W, strain pre9, hits give low values 0.979 | locus YGR229C, strain SMI1, hits give low values 1.08 | locus YGR252W, strain gcn5, hits give low values 1.05 | locus YHR013C, strain ard1, hits give low values 0.93 | locus YHR027C, strain rpn1, hits give low values 0.971 | locus YHR030C, strain SLT2, hits give low values 0.997 and 0.989 | locus YHR079C, strain IRE1 (second series), hits give low values 0.998 | locus YHR079C, strain IRE1, hits give low values 0.998 | locus YHR094C, strain hxt1, hits give low values 0.978 | locus YHR129C, strain ARP1, hits give low values 1.01 | locus YHR142W, strain chs7, hits give low values 1.01 | locus YHR200W, strain rpn10, hits give low values 0.968 | locus YIL066C, strain RNR3, hits give low values 1.05 | locus YIL073C, strain SPO22, hits give low values 0.984 | locus YIL125W, strain kgd1, hits give low values 0.993 | locus YIR030C, strain dcg1, hits give low values 0.985 | locus YJL092W, strain hpr5, hits give low values 0.976 | locus YJL095W, strain BCK1 (second series), hits give low values 1 | locus YJL095W, strain BCK1, hits give low values 1.08 and 1.04 | locus YJL115W, strain asf1, hits give low values 0.978 | locus YJL129C, strain trk1, hits give low values 0.973 | locus YJL134W, strain LCB3, hits give low values 1 | locus YJL154C, strain vps35, hits give low values 0.986 | locus YJL164C, strain tpk1, hits give low values 0.997 | locus YJL166W, strain qcr8, hits give low values 0.995 | locus YJL168C, strain set2, hits give low values 0.986 | locus YJL187C, strain SWE1 (second series), hits give low values 1.04 | locus YJL187C, strain SWE1, hits give low values 0.976 | locus YJR043C, strain POL32, hits give low values 1.04 | locus YJR066W, strain TOR1, hits give low values 0.941 | locus YJR075W, strain HOC1, hits give low values 1.03 | locus YKL009W, strain mrt4, hits give low values 0.968 | locus YKL068W, hits give low values 0.99 | locus YKL085W, strain MDH1 (second series), hits give low values 1.01 | locus YKL085W, strain MDH1, hits give low values 1.01 | locus YKL160W, strain elf1, hits give low values 1.01 | locus YKR001C, strain vps1, hits give low values 1.02 | locus YKR026C, strain gcn3, hits give low values 0.973 | locus YKR091W, strain srl3, hits give low values 0.956 | locus YLL001W, strain dnm1, hits give low values 1.01 | locus YLL026W, hits give low values 0.999 | locus YLL041C, strain sdh2, hits give low values 0.997 | locus YLR027C, strain aat2, hits give low values 0.972 | locus YLR039C, strain RIC1, hits give low values 1.01 | locus YLR058C, strain SHM2, hits give low values 1.02 | locus YLR102C, strain apc9, hits give low values 0.998 | locus YLR113W, strain HOG1, hits give low values 1.02 | locus YLR221C, strain rsa3, hits give low values 0.993 | locus YLR258W, strain gsy2, hits give low values 0.982 | locus YLR262C, strain YPT6 (second series), hits give low values 0.978 | locus YLR262C, strain YPT6, hits give low values 1.04 | locus YLR268W, strain sec22, hits give low values 1.02 | locus YLR320W, strain mms22, hits give low values 0.984 | locus YLR330W, strain CHS5, hits give low values 1 | locus YLR342W, strain FKS1 (second series), hits give low values 1.07 | locus YLR342W, strain FKS1, hits give low values 0.958 | locus YLR357W, strain rsc2, hits give low values 0.963 | locus YLR370C, strain arc18, hits give low values 0.957 | locus YLR371W, strain rom2, hits give low values 0.945 | locus YLR384C, strain iki3, hits give low values 0.988 | locus YLR418C, strain cdc73, hits give low values 1.01 | locus YML016C, strain PPZ1, hits give low values 1.02 | locus YML032C, strain rad52, hits give low values 0.986 | locus YML120C, strain ndi1, hits give low values 0.991 | locus YML124C, strain tub3, hits give low values 0.978 | locus YMR058W, strain fet3, hits give low values 0.968 | locus YMR078C, strain ctf18, hits give low values 0.963 | locus YMR125W, strain sto1, hits give low values 0.917 | locus YMR129W, hits give low values 0.96 | locus YMR205C, strain PFK2, hits give low values 0.931 | locus YMR223W, strain ubp8, hits give low values 0.981 | locus YMR231W, strain pep5, hits give low values 0.967 | locus YMR307W, strain GAS1, hits give low values 1.13 | locus YNL067W, strain RPL9B, hits give low values 1.05 | locus YNL071W, strain lat1, hits give low values 0.987 | locus YNL153C, strain GIM3, hits give low values 1.07 | locus YNL183C, strain NPR1, hits give low values 0.97 | locus YNL209W, strain ssb2, hits give low values 0.965 | locus YNL233W, strain BNI4, hits give low values 1.06 | locus YNL248C, strain rpa49, hits give low values 1.01 | locus YNL250W, strain rad50, hits give low values 0.983 | locus YNL271C, strain bni1, hits give low values 0.968 | locus YNL298W, strain CLA4, hits give low values 0.972 | locus YNL307C, strain MCK1, hits give low values 0.999 | locus YNL322C, strain KRE1 (second series), hits give low values 0.971 | locus YNL322C, strain KRE1, hits give low values 1.01 | locus YNR049C, strain mso1, hits give low values 0.978 | locus YNR052C, strain pop2, hits give low values 0.975 | locus YOL006C, strain TOP1, hits give low values 1.08 | locus YOL012C, strain htz1 0.943 | locus YOL147C, strain pex11, hits give low values 0.995 | locus YOR001W, strain rrp6, hits give low values 1.03 | locus YOR061W, strain CKA2, hits give low values 1.01 | locus YOR069W, strain VPS5, hits give low values 1 | locus YOR070C, strain gyp1, hits give low values 0.999 | locus YOR080W, strain dia2, hits give low values 0.973 | locus YOR083W, strain WHI5, hits give low values 1.02 | locus YOR106W, strain vam3, hits give low values 1 | locus YOR136W, strain idh2, hits give low values 1.01 | locus YOR144C, strain elg1, hits give low values 0.996 | locus YOR184W, strain ser1, hits give low values 1.01 | locus YOR231W, strain MKK1, hits give low values 0.98 | locus YOR265W, strain rbl2, hits give low values 0.946 | locus YOR270C, strain vph1, hits give low values 0.989 | locus YOR290C, strain snf2, hits give low values 0.917 | locus YOR316C, strain cot1, hits give low values 0.971 | locus YPL051W, strain arl3, hits give low values 1.01 | locus YPL055C, strain LGE1, hits give low values 1.06 | locus YPL078C, strain atp4, hits give low values 0.988 | locus YPL106C, strain sse1, hits give low values 0.959 | locus YPL240C, strain hsp82, hits give low values 0.977 | locus YPL256C, strain CLN2, hits give low values 1.01 | locus YPR119W, strain clb2, hits give low values 0.987 | locus YPR141C, strain kar3, hits give low values 0.983 | locus YPR163C, strain tif3, hits give low values 0.989 | locus YPR167C, strain met16, hits give low values 0.975 | strain wtn01, hits give low values 0.989
